Laboratory results as given in PubChem BioAssay (NCATS).
Inconclusive results are not listed. Active and inactive are the calls of the source. Calls follow the shape of the dose curve; as a rule, active = well fitted curve in the direction sought with a large enough effect; inconclusive = small, poorly fitted or top-dose-only effect, or another doubt; inactive = no such curve, though single readings can be large; an effect the other way counts as inactive or inconclusive.

Columns and labels:
MCC-13 = assay: qHTS assay to identify novel small-molecules to repurpose for Merkel cell carcinoma treatment (AID 1296009); conditions: MCC and control cell lines, CellTiter-Glo viability, 72 h; series mostly up to 46 µM; also: nearly all actives have a fitted effect of over 60% in size
In short: (§1)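 Cell viability measured by CellTiter-Glo following 72 hr compound treatment at 37 degree celsius, with NPC and MIPE libraries tested in 8- and 11-point concentration series.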

MCC-26 = assay: as above; conditions: MCC and control cell lines, CellTiter-Glo viability, 72 h; series mostly up to 46 µM
In short: as §1

MKL-1 = assay: as above; conditions: MCC and control cell lines, CellTiter-Glo viability, 72 h; series mostly up to 46 µM
In short: as §1

MKL-2 = assay: as above; conditions: MCC and control cell lines, CellTiter-Glo viability, 72 h; series mostly up to 46 µM
In short: as §1

NIH3T3 = assay: as above; conditions: MCC and control cell lines, CellTiter-Glo viability, 72 h; at 44.8 µM (top of the series) unless noted
In short: as §1

UISO = assay: as above; conditions: MCC and control cell lines, CellTiter-Glo viability, 72 h; series mostly up to 46 µM
In short: as §1

WaGa = assay: as above; conditions: MCC and control cell lines, CellTiter-Glo viability, 72 h; series mostly up to 46 µM
In short: as §1

C33A = assay: Primary qHTS to identify gynecologic anti-cancer compounds using libraries of approved drugs and bioactive compounds (AID 1345084); conditions: Gynecologic cancer cell panel viability, ATPlite luminescence, 48 h; series mostly up to 57.5 µM; also: nearly all actives have a fitted effect of over 55% in size
In short: (§2)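 Cells, 1,000 per well, were allowed to settle for 16 h at 37 C before compound addition. Five concentrations were tested for 48 h, and viability was read by ATPlite luminescence after 15 min at room temperature.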

CASKI = assay: as above; conditions: Gynecologic cancer cell panel viability, ATPlite luminescence, 48 h; series mostly up to 57.5 µM
In short: as §2

Es-2 = assay: as above; conditions: Gynecologic cancer cell panel viability, ATPlite luminescence, 48 h; series mostly up to 57.5 µM
In short: as §2

HeLa = assay: as above; conditions: Gynecologic cancer cell panel viability, ATPlite luminescence, 48 h; series mostly up to 57.5 µM
In short: as §2

JEG-3 = assay: as above; conditions: Gynecologic cancer cell panel viability, ATPlite luminescence, 48 h; series mostly up to 57.5 µM
In short: as §2

OV90 = assay: as above; conditions: Gynecologic cancer cell panel viability, ATPlite luminescence, 48 h; series mostly up to 57.5 µM
In short: as §2

PA-1 = assay: as above; conditions: Gynecologic cancer cell panel viability, ATPlite luminescence, 48 h; series mostly up to 57.5 µM
In short: as §2

Tov-21-G = assay: as above; conditions: Gynecologic cancer cell panel viability, ATPlite luminescence, 48 h; series mostly up to 57.5 µM
In short: as §2

Tov112D = assay: as above; conditions: Gynecologic cancer cell panel viability, ATPlite luminescence, 48 h; series mostly up to 57.5 µM
In short: as §2

Hek293T = assay: as above; conditions: Gynecologic cancer cell panel viability, ATPlite luminescence, 48 h, control line for the selectivity index; series mostly up to 57.5 µM
In short: as §2

SKOV3 = assay: as above; conditions: Gynecologic cancer cell panel viability, ATPlite luminescence, 48 h; series mostly up to 57.5 µM
In short: as §2

[1] = Drug repurposing screens with cells derived from glioblastoma tumor samples (AID 1345199); conditions: GBM patient neurospheres viability, ATP luminescence, 48 h; Potency: tumour line A; series mostly up to 46.1 µM; also: nearly all actives have a fitted effect of over 40% in size
In short: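 Primary testing used CD133+ neurospheres from four GBM patients, seven concentrations, 48 h exposure and ATP-based viability; confirmation added three slower-growing patient lines.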

Measured: Potency

CC(C)N(CC[C@H](c1ccccc1)c1cc(CO)ccc1O)C(C)C
inactive: MCC-13 | MCC-26 | MKL-1 | MKL-2 | NIH3T3 | UISO | WaGa

CCCCOc1ccc(C(=O)Nc2ccc(F)cc2F)cc1
not listed: Hek293T | SKOV3 | [1]
inactive: all other assays above

COC(=O)[C@@H]1CC2=CC(=O)CC[C@]2(C)[C@@]23O[C@@H]2C[C@@]2(C)[C@H](CC[C@@]24CCC(=O)O4)[C@@H]13
inactive: MCC-13 | MCC-26 | MKL-1 | MKL-2 | NIH3T3 | UISO | WaGa

C[C@@H]1[C@H](C)CC[C@]2(C(=O)O)CC[C@]3(C)C(=CC[C@@H]4[C@@]5(C)C[C@@H](O)[C@H](O)[C@@](C)(CO)[C@H]5CC[C@]43C)[C@@H]12
inactive: MCC-13 | MCC-26 | MKL-1 | MKL-2 | NIH3T3 | UISO | WaGa

Cc1ccc(O)c(C(CCN(C(C)C)C(C)C)c2ccccc2)c1 (stereo unspecified)
inactive: MCC-13 | MCC-26 | MKL-1 | MKL-2 | NIH3T3 | UISO | WaGa

CC[C@H]1OC(=O)[C@H](C)[C@@H](O[C@H]2C[C@@](C)(OC)[C@@H](O)[C@H](C)O2)[C@H](C)[C@@H](O[C@@H]2O[C@H](C)C[C@H](N(C)C)[C@@H]2O)[C@](C)(OC)C[C@@H](C)C(=O)[C@H](C)[C@@H](O)[C@]1(C)O
inactive: MCC-13 | MCC-26 | MKL-1 | MKL-2 | NIH3T3 | UISO | WaGa

O=c1[nH]c(=O)n([C@H]2C[C@@H](O)[C@@H](CO)O2)cc1C=CBr
inactive: MCC-13 | MCC-26 | MKL-1 | MKL-2 | NIH3T3 | UISO | WaGa

Nc1nc(=O)n([C@H]2CSC(CO)O2)cc1F (stereo partly specified)
inactive: MCC-13 | MCC-26 | MKL-1 | MKL-2 | NIH3T3 | UISO | WaGa

Nc1nc2c(c(=O)[nH]1)N(C=O)[C@H](CNc1ccc(C(=O)N[C@@H](CCC(=O)O)C(=O)O)cc1)CN2
inactive: MCC-13 | MCC-26 | MKL-1 | MKL-2 | NIH3T3 | UISO | WaGa

NC(=O)c1ncn([C@@H]2O[C@H](CO)[C@@H](O)[C@@H]2O)c1N
inactive: MCC-13 | MCC-26 | MKL-1 | MKL-2 | NIH3T3 | UISO | WaGa

OCc1ccccc1O[C@@H]1O[C@H](CO)[C@H](O)[C@H](O)[C@H]1O
inactive: MCC-13 | MCC-26 | MKL-1 | MKL-2 | NIH3T3 | UISO | WaGa

N[C@H]1CN(c2c(F)cc3c(=O)c(C(=O)O)cn(C4C[C@@H]4F)c3c2Cl)CC12CC2 (stereo partly specified)
not listed: C33A
inactive: all other assays above

C[C@]12CCC(=O)C=C1[C@@H]1CC1[C@H]1[C@H]3[C@@H]4C[C@H]4[C@@]4(CCC(=O)O4)[C@@]3(C)CC[C@H]12 (stereo partly specified)
inactive: MCC-13 | MCC-26 | MKL-1 | MKL-2 | NIH3T3 | UISO | WaGa

COc1ccc(CCC(=O)c2c(O)cc(O[C@@H]3O[C@H](CO)[C@@H](O)[C@H](O)[C@@H]3O[C@@H]3O[C@@H](C)[C@H](O)[C@@H](O)[C@@H]3O)cc2O)cc1O
inactive: MCC-13 | MCC-26 | MKL-1 | MKL-2 | NIH3T3 | UISO | WaGa

C[C@@]12C[C@@]3(O)O[C@@H](O1)[C@]1(COC(=O)c4ccccc4)[C@@H]3C[C@@]12O[C@@H]1O[C@H](CO)[C@@H](O)[C@H](O)[C@@H]1O
inactive: MCC-13 | MCC-26 | MKL-1 | MKL-2 | NIH3T3 | UISO | WaGa

O=C(NNC(=O)c1ccc(CNS(=O)(=O)c2ccc(F)c(Cl)c2)cc1)c1ccccc1
inactive: MCC-13 | MCC-26 | MKL-1 | MKL-2 | NIH3T3 | UISO | WaGa

CC[C@H]1OC(=O)[C@H](C)[C@@H](O[C@H]2C[C@@](C)(OC)[C@@H](O)[C@H](C)O2)[C@H](C)[C@@H](O[C@@H]2O[C@@H](C)C[C@H](N(C)C)[C@@H]2O)[C@](C)(O)C[C@@H](C)C(=O)[C@H](C)[C@@H](O)[C@]1(C)O
inactive: MCC-13 | MCC-26 | MKL-1 | MKL-2 | NIH3T3 | UISO | WaGa

C[C@H](CCC(=O)O)[C@H]1CCC2C3C[C@H](O)[C@@H]4C[C@H](O)CC[C@]4(C)C3CC[C@@]21C (stereo partly specified)
inactive: MCC-13 | MCC-26 | MKL-1 | MKL-2 | NIH3T3 | UISO | WaGa
